Data as given in PubChem BioAssay AID540276 (National Center for Advancing Translational Sciences (NCATS), 2011).
Among all 300,000 compounds or so, about 5,400 (1.8%) were called active. Inconclusive results (about 28%) are left out. Calls come from the whole dose curve; tested in HEK293 cells. This excerpt belongs to a sample that is enriched for actives.

Assay: qHTS for inhibitors of binding or entry into cells for Marburg Virus
Details: Marburg virus pseudotyped entry inhibition, cell reporter; series mostly up to 37.8 µM; activity change, negative = inhibition: at the top concentration
% is set by controls: 0 for no effect and ±100 for the full control effect; potency is the fitted concentration of half-maximal effect.

Structure (SMILES)	Potency	activity change, negative = inhibition
Nn1c(SCC(=O)Nc2ccc3c(c2)CCC3)nnc1C1CC1		-14.3% (inactive)
Cc1ccc(Br)c(NS(=O)(=O)c2cccc(C(=O)N3CCNC(=O)C3)c2)c1		-6.8% (inactive)
COC(=O)CC=C[C@@H](C)[C@H](NC(=O)OCC(Cl)(Cl)Cl)c1ccc2ccccc2c1		-17.9% [at 14.2 µM] (inactive)
O=C(CN1C(=O)/C(=C\c2ccc(C(F)(F)F)cc2)Sc2ccccc21)NCc1ccco1		11.6% (inactive)
COc1ccc(OCC(=O)NCCS(=O)(=O)N2CCN(c3ccc(F)cc3)CC2)cc1		-0.979% [at 46.1 µM] (inactive)
CCOc1ccc(CCNC(=O)COC(=O)c2ccc(F)c(S(=O)(=O)N3CCOCC3)c2)cc1OCC		0.565% (inactive)
CC(=NNC(=O)c1ccc2nc[nH]c2c1)c1ccc(Br)cc1		-4.25% [at 46.1 µM] (inactive)
COc1ccccc1C(=O)OCC(=O)Nc1cccc(S(=O)(=O)NC2=NCCCCC2)c1		5.55% (inactive)
O=[N+]([O-])c1cc2ccccc2nc1-c1ccccc1		16.2% [at 46.1 µM] (inactive)
Cc1ccccc1N(C(=O)CNC(=O)c1cccs1)C(C(=O)NC1CCCC1)c1ccncc1 (stereo not given)		-23.4% [at 46.1 µM] (inactive)
O=C(CSc1nnc(N2CCOCC2)n1-c1cccc(F)c1)N1CCN(c2ccccn2)CC1		-2.18% (inactive)
CCn1c(SCC(=O)NC2CCCC2)nnc1-c1ccoc1C		1.25% [at 46.1 µM] (inactive)
COc1cccc2c1C(=O)c1c(O)c3c(c(O)c1C2=O)CC(O)(C(C)=NNC(=O)c1ccc(Cl)c(Cl)c1)CC3OC1CC(N)C(O)C(C)O1 (stereo not given)	0.447 µM (active)	
Cc1ccc(-c2nn(-c3ccc(F)cc3)cc2C(=O)NCC(c2cccs2)N2CCOCC2)cc1 (stereo not given)		-10.9% [at 46.1 µM] (inactive)
COc1cc(OC)cc(-c2c(-c3cccs3)c3cc(-c4ccc(OC)cc4F)ccc3n2C)c1	inactive	
NC(=O)c1ccc(N2CCCC2)nc1		-7.25% [at 46.1 µM] (inactive)
Cc1ccc(/C=N/NC(=O)COc2ccccc2-c2ccccc2)cc1	1.3 µM (active)	
CC(=O)Nc1ccc(S(=O)(=O)Nc2ccc(N3CCOCC3)c(F)c2)cc1		-4.97% (inactive)
COc1ccc(OCC(=O)NNC(=O)C2CCC2)cc1		-2.85% (inactive)
Cc1cc(C)c(S(=O)(=O)N(C)CC(=O)NCC2CCCO2)c(C)c1 (stereo not given)		-8.6% [at 46.1 µM] (inactive)
COc1cccc(/C=N/Nc2cc(C)nc(-c3ccccc3O)n2)c1O	5.62 µM (active)	
COC(=O)Nc1ccc(S(=O)(=O)Nc2cc(OC)nc(OC)n2)cc1		15% (inactive)
O=C1CCCCC(=O)c2ccccc2N1		28.7% (inactive)
COC(=O)CC(CC(=O)OC)n1cccc1		28.2% (inactive)

Structure (SMILES)	Potency	activity change, negative = inhibition
CC1CCN(C(=O)CCc2nnc3ccc(NCc4ccco4)nn23)CC1	3.16 µM (active)	
Cc1c(Cl)cccc1NC(=S)NCC(O)c1ccccc1 (stereo not given)		-1.89% (inactive)
Cc1ccc(-c2cn3cc([N+](=O)[O-])ccc3n2)cc1	3.66 µM (active)	
COc1ccc(OC)c(Cc2nnc(CCC(=O)NC3CCCC3)o2)c1		17.9% [at 46.1 µM] (inactive)
Cc1cc(Nc2ccc(N3CCOCC3)cc2)c2cccc(C)c2n1	0.794 µM (active)	
O=C(COc1ccc(Br)cc1F)NCC1(N2CCCCC2)CCCCC1	10 µM (active)	
O=C1c2cccc3cccc(c23)C(=O)N1CCCCCc1n[nH]c(=S)o1		-2.52% [at 46.1 µM] (inactive)
Cc1ccc(C)c(N2CCN(C(=O)CCc3nc(-c4cccc(C(F)(F)F)c4)no3)CC2)c1		-1.91% (inactive)
CC(C)=CCCC(C)=CCN1C(=O)[C@]2(OCCC=C[C@H]2C)c2ccccc21		2.91% [at 14.2 µM] (inactive)
O=C(NNS(=O)(=O)c1ccc(F)cc1)c1ccc([N+](=O)[O-])cc1Cl		-3.35% [at 46.1 µM] (inactive)
COc1ccc(C(C(=O)NCC2CCCO2)N(C(=O)Cn2nnc3ccccc32)c2ccc(NC(C)=O)cc2)cc1OC (stereo not given)		-1.63% [at 46.1 µM] (inactive)
CCn1c(C(O)c2cc(OC)ccc2OC)nc2ccccc21 (stereo not given)		11.4% (inactive)
O=c1oc2ccccc2c(=O)c2ccccc12		-5% [at 46.1 µM] (inactive)
NC(=O)C1(N2CCCC2)CCN(Cc2ccccc2)CC1		-9.61% (inactive)
CCCCc1nc2cc(C(=O)N3CCCCC3CCO)ccc2o1 (stereo not given)		2.41% (inactive)
O=C(O)c1ccc(N/N=C/c2cn(-c3ccccc3)nc2-c2cccs2)cc1	4.47 µM (active)	
Cc1cc(N2CCN(c3ccccc3)CC2)nc(N2CCOCC2)n1		-28.4% [at 46.1 µM] (inactive)
Cc1cc(Nc2ccc(Cl)cc2)nc(N2CCOCC2)n1	7.94 µM (active)	
COc1ccccc1C1C2=C(COC2=O)Nc2cc3c(cc21)OCO3 (stereo not given)		5.47% (inactive)
O=c1c2cc3c(=O)n(CC4CCCO4)c(=O)c3cc2c(=O)n1CC1CCCO1 (stereo not given)		-3.19% (inactive)
O=C1N=CC(F)C(=O)N1 (stereo not given)		-4.74% (inactive)
Cc1noc(C)c1CSCC(=O)N(CCC(C)C)c1c(N)n(Cc2ccccc2)c(=O)[nH]c1=O		-5.09% (inactive)
Cn1c(CNC(=O)c2ccco2)nnc1SCC(=O)N1CCN(c2ccccc2)CC1		-1.96% [at 46.1 µM] (inactive)
Cc1ccc(OCC(=O)N/N=C/c2ccncc2)cc1		13.4% (inactive)

Structure (SMILES)	Potency	activity change, negative = inhibition
CCOC(=O)c1ccc(NC(=O)c2cccnc2)cc1		0.208% (inactive)
CCOC(=O)C1(Cc2ccccc2C)CCCN(C(=O)c2ccc(COC)o2)C1 (stereo not given)		-28% (inactive)
Cc1cc(O)cc(O)c1C(=O)Cc1cnn(-c2ccccc2)c1		17.8% (inactive)
COc1cccc(NC(=O)C[C@H]2SC(=Nc3ccccc3)NC2=O)c1		-24.7% (inactive)
Cc1ccc(S(=O)(=O)N(C)C2(C)CCS(=O)(=O)C2)cc1 (stereo not given)		-16.6% (inactive)
CCOc1ccc(NC(=O)CN(C)C(=O)COc2cccc(CC)c2)cc1OCC		15% (inactive)
Cc1cccc(C(=O)N[C@H](C(=O)NCc2cccs2)C(C)C)c1		2.48% (inactive)
Cc1cccc(NC(=O)C2CCN(S(=O)(=O)c3c(C)noc3/C=C/c3ccco3)CC2)c1		2.11% [at 46.1 µM] (inactive)
NN=C(NN=Cc1ccccc1)c1ccccc1		3.82% (inactive)
Cc1cc(C(=O)Nc2ccccc2N2CCOCC2)c2ccccc2n1		-16.1% (inactive)
O=C1CC(C(=O)O)NC(=S)N1 (stereo not given)		0.164% [at 46.1 µM] (inactive)
CCOC(=O)C1=C(CN2CCc3ccccc32)NC(=O)NC1c1ccc(Cl)cc1 (stereo not given)	16.4 µM (active)	
COc1ccc(CCN(C)CCN2C(=O)c3ccccc3C2=O)cc1OC		12.3% (inactive)
Cc1cc(-c2nnc(SCC(=O)Nc3ccc(F)cc3)n2N)n[nH]1		16.2% [at 46.1 µM] (inactive)
COc1cccc(-c2nnc(NC(=O)c3ccc(S(=O)(=O)N(CC(C)C)CC(C)C)cc3)o2)c1	1.26 µM (active)	
COc1ccc(OC)c(NC(=O)c2sc3nc(C)cc(C)c3c2N)c1		2.05% [at 46.1 µM] (inactive)
Cc1ccc(OCc2cc(C(=O)N(C)CCn3ccnc3C)no2)cc1C		6.47% (inactive)
CCOC(=O)c1cn(Cc2cccc(C)c2)nn1	3.98 µM (active)	
O=C(CCc1ccc(S(=O)(=O)N2CCOCC2)cc1)Nc1ccc2ccccc2c1		-24% (inactive)
N=c1c2c(-c3ccccc3)c(-c3ccccc3)n(Cc3ccccc3)c2ncn1CCCO	5.8 µM (active)	
COCC(=O)Nc1ccc(Br)cc1		37.7% (inactive)
CC1CN(Cc2ccco2)C(=S)N(c2ccccc2)C1=O (stereo not given)		18.1% (inactive)
